# Inconclusive results are not listed. A number with no mark means an inactive call. Calls follow the shape of the full dose curve.
# Target: Peroxisome proliferator-activated receptor gamma (Homo sapiens) (UniProt P37231)
# Test: qHTS assay to identify small molecule antagonists of the peroxisome proliferator-activated receptor gamma (PPARg) signaling pathway (AID 743191); also: nearly all actives have a fitted effect of over 30% in size
# Settings: HEK293H PPARg-UAS-bla, beta-lactamase ratio, antagonist, 17 h; series mostly up to 62.6 µM; ratio activity, negative = inhibition: at the top concentration
# From the text: U.S. Tox21 Program National Center for Advancing Translational Sciences [NCATS] NIH Chemical Genomics Center [NCGC] U.S. Environmental Protection Agency [EPA] National Institutes of Environmental Health Sciences [NIEHS] National Toxicology Program [NTP] U.S. Food and Drug Administration [FDA] Tox21 Assay Overview: The peroxisome proliferator-activated receptors (PPARs) are lipid-activated transcription factors of the nuclear receptor superfamily with three distinct subtypes namely PPAR alpha, PPAR delta (also called PPAR beta) and PPAR gamma (PPARg). All these subtypes heterodimerize with Retinoid X receptor (RXR) and these heterodimers regulate transcription of various genes. PPAR-gamma receptor (glitazone receptor) is involved in the regulation of glucose and lipid metabolism. To identify the compounds that inhibit PPAR-gamma signaling, GeneBLAzer PPAR gamma UAS-bla HEK293H cell line (Invitrogen, Carlsbad, CA, USA) containing a beta-lactamase reporter gene under control of an Upstream Activator Sequence (UAS) was used to screen the Tox21 compound library.
# Tox21 Assay Protocol Summary: PPARg-bla cells were dispensed at 3000 cells/6uL/well in 1536-well black wall/clear bottom plates using a Multidrop Combi (Thermo Fisher Scientific, Waltham, MA) dispenser. After the assay plates were incubated at 37C and 5% CO2 for 5 h, 23 nL of compounds dissolved in DMSO, positive controls or DMSO only was transferred to the assay plate by a Pintool station (Kalypsys, San Diego, CA). The assay plates were incubated at 37C for 17 h. After 1 uL of LiveBLAzerTM B/G FRET substrate was added using a Bioraptr Flying Reagent Dispenser (FRD) workstation (Beckman Coulter, Indianapolis, IN, USA), the plates were incubated at room temperature for 1 h, and fluorescence intensity was measured by an Envision plate reader (PerkinElmer, Shelton, CT).
# % is scaled to controls: 0 for no effect and ±100 for the full control effect.
# Peroxisome proliferator-activated receptor gamma (Homo sapiens), sequence (P37231 whole entry, looked up): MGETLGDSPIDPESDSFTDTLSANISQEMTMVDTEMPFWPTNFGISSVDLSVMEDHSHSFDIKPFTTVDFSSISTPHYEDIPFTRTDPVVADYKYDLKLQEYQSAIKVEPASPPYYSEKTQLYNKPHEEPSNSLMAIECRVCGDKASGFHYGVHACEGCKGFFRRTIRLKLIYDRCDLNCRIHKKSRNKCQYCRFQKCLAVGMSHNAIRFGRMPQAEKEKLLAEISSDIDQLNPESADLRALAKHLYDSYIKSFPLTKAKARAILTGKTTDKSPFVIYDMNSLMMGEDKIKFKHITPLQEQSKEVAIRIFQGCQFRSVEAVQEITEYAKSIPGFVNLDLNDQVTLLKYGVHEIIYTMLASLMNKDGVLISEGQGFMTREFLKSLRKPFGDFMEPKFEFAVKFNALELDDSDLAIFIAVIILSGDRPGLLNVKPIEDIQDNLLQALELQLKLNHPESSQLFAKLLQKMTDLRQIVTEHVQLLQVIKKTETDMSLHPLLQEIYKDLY
row,Compound,"ratio activity, negative = inhibition"
1,O=C(CCCN1CCN(c2ccccn2)CC1)c1ccc(F)cc1,-5.75%
2,CC(C)(CC(=O)O)C(=O)O,5.22%
3,CN1CCCC1,12.7%
4,CN1CCC(=C2c3ccccc3CC(=O)c3sccc32)CC1,1.36%
5,C=COCC1CCC(CO)CC1 (stereo not given),-10.7%
6,CN(C)CCCNCCCN(C)C,-1.55%
7,CCCCCCCCCCCCCC=O,-1.51% [at 5.95 µM]
8,Cc1c(NC(C)C)c(=O)n(-c2ccccc2)n1C,-3.44%
9,CCCCCCCCS(=O)(=O)Cl,6.18% [at 81.1 µM]
10,CCCC(=O)O[C@]1(C(=O)CO)CC[C@H]2[C@@H]3CCC4=CC(=O)CC[C@]4(C)[C@H]3[C@@H](O)C[C@@]21C,8.06%
11,COc1cc(C(=O)N2CCCCCCC2)cc(OC)c1OC,14.9%
12,CCn1ccnc1CC1COc2ccccc2O1 (stereo not given),-3.69%
13,CCOC(=O)C(=O)OCC,-0.68%
14,C=CCS(=O)(=O)O,5.83%
15,Nc1ccc(S(=O)(=O)Nc2ccnn2-c2ccccc2)cc1,13.6% [at 29.1 µM]
16,O=C(CCCN1CCC(O)(c2cccc(C(F)(F)F)c2)CC1)c1ccc(F)cc1,-15.4%
17,CCn1nc(C(=O)O)c(=O)c2cc3c(cc21)OCO3,0.108%
18,CCc1cccc2c(CCO)c[nH]c12,7.2%
19,CN1C(=O)N(C)C(O)C1O (stereo not given),3.21%
20,Cn1cc(S(C)=O)c(=O)c2ccc(F)cc21 (stereo not given),0.226%

row,Compound,"ratio activity, negative = inhibition"
1,O=C(O)Cc1ccc(CCNS(=O)(=O)c2ccc(Cl)cc2)cc1,-10.2%
2,O=C(O)COc1nn(Cc2ccccc2)c2ccccc12,3.44%
3,C[C@H]1C[C@@H](O)CC(C)(C)C1,4.39%
4,CC(NC(CCc1ccccc1)C(=O)O)C(=O)N1C(=O)N(C)CC1C(=O)O (stereo not given),1.2%
5,CCN1CCC[C@H]1CNC(=O)c1cc(S(N)(=O)=O)ccc1OC,0.76%
6,CN1N=C(C(N)=O)CCC1=O,2.08%
7,CCC(C)C1CCCCC1=O (stereo not given),-0.413%
8,CCc1nccnc1CC,7.41% [at 29.1 µM]
9,O=C1OC(=O)C2CCCCC12 (stereo not given),1.04%
10,NC(=O)c1ccc([N+](=O)[O-])cc1,1.18%
11,CC(=O)CC(C)(C)C1CCCCC1,0.387%
12,O=C(O)CCCc1ccccc1,2.62%
13,COC(=O)c1ccc(C)cc1C1=NC(C)(C(C)C)C(=O)N1 (stereo not given),4.5%
14,Cc1ccc(=O)n(-c2ccccc2)c1,5.76%
15,CC(C(=O)O)c1ccc(CC2CCCC2=O)cc1 (stereo not given),-0.914%
16,O=C1CC2CC1C1CCCC21 (stereo not given),-0.968%
17,CCc1ccc(O)c(OC)c1,23.1%
18,O=C(O)c1ccccc1OP(=O)(O)O,-9.29%
19,CC(C)NC(=O)NC(C)C,5.38%
20,COCCc1ccc(OCC(O)CNC(C)C)cc1 (stereo not given),0.733%
